Screens deposited in PubChem by National Center for Advancing Translational Sciences (NCATS).
SARS PLP yeast: blocks SARS-CoV papain-like protease in a yeast assay; S. cerevisiae expressing SARS-CoV PLpro, growth rescue; Potency, µM (titrated, usually from 32.9 µM), without a hit: top-dose activity, positive = growth rescue, most hits filed as activators; hit rate 0.19% among 330,000; AID 485353; calls by dose curve; note: potency is the fitted concentration of half-maximal effect; 0% is about no effect; nearly all actives have a fitted effect of over 55% in size
HCMV inh: human cytomegalovirus inhibition; HFF cells, HCMV-luciferase reporter, 72 h; stronger effect = lower value; activity change, negative = inhibition, % at 57.5 µM; hit rate 4.5% among 410,000; in the data active = activity change below about -60%; inconclusive = no clear call, values can overlap the other calls; inactive = above about -39%; note: % is set by controls: 0 for no effect and ±100 for the full control effect
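Two compound doses tested in HFFs infected with HCMV-luciferase, MOI 1 PFU/cell, 72 h at 37C. Lysate luminescence read with OneGlo; data normalized against buffer-only and 10uM Salinomycin inhibitor controls.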
FMDV antiviral: foot and mouth disease virus antiviral activity. FMDV antiviral cell-based qHTS. Potency, µM (doses to about 57.9 µM), for the others: top-dose activity change, negative = inhibition, actives largely listed as inhibitors. hit rate 1.2% among 410,000; calls by dose curve; tested in HEK293T cells; note: read-out not given here; potency is the fitted concentration of half-maximal effect; % is set by controls: 0 for no effect and ±100 for the full control effect; nearly all actives have a fitted effect of over 45% in size
MARV entry inh: inhibitors of Marburg virus binding or cell entry. Marburg virus pseudotyped entry inhibition, cell reporter. AID 540276. Potency, µM (series often up to 37.8 µM), without a hit: at the top dose activity change, negative = inhibition, most hits filed as inhibitors. hit rate 1.8% among 300,000; calls by dose curve; tested in HEK293 cells; note: potency is the fitted concentration of half-maximal effect; % is set by controls: 0 for no effect and ±100 for the full control effect
LASV entry inh: Lassa virus entry inhibition; hit rate 1.2% among 300,000; Potency, µM (series often up to 37.9 µM), for the others: top-dose activity change, negative = inhibition, actives largely listed as inhibitors; Lassa virus pseudotype entry inhibition, cell reporter; calls by dose curve; tested in HEK293 cells; note: potency is the fitted concentration of half-maximal effect; % is set by controls: 0 for no effect and ±100 for the full control effect; nearly all actives have a fitted effect of over 50% in size
HCV inh: inhibitors of hepatitis C virus infection; Potency, µM (titrated, usually from 41.8 µM), for the others: top-dose activity change, negative = inhibition, hits mostly inhibitors; AID 651820; Huh7.5.1 HCVcc-Cre infection, luciferase reporter, 44 h; hit rate 3.4% among 340,000; active = well fitted inhibition curve with a large enough effect; inconclusive = small, poorly fitted or top-dose-only effect, or another doubt; inactive = no such curve, though single readings can be large or run the other way; note: potency is the fitted concentration of half-maximal effect; % is set by controls: 0 for no effect and ±100 for the full control effect
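1,000 cells/well; 4 h culture; + compound; + HCVcc-Cre (~0.5 moi); 44 h; luciferase substrate, RT 15 min; read 15 sec.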
Numbers without * were called inactive; ? = inconclusive; / = no result given; [ ] = dose if it differs, or a comment. An excerpt weighted towards active compounds, which were near 8% of everything screened.

SMILES | SARS PLP yeast | HCMV inh | FMDV antiviral | MARV entry inh | LASV entry inh | HCV inh
COc1cccc(C(=O)OC(C)C(=O)Nc2ccc3c(c2)OCO3)c1 (stereo not given) | -1% | -13 | -15% | / | / | ?
O=C(Cn1nc2c(cc1=O)CCCC2)NCc1ccccc1Cl | / | 5 | 20% | / | 0%[46.1 µM] | /
O=C1N(c2ccccc2)CCN1c1ccccc1 | 0% | 57 | 0% | / | / | 5%
Cc1cc(Cl)ccc1NC(=O)CN1C(=O)COc2ccc(S(=O)(=O)Nc3ccccc3)cc21 | / | ? | 24% | / | -23%[46.1 µM] | /
COc1ccc(C)cc1S(=O)(=O)N1CCCC(C(=O)N2CCN(c3ccccc3)CC2)C1 (stereo not given) | -2% | -69* | ? | / | / | ?
CCN(CC)CCCN1C(=O)C(O)=C(C(=O)c2ccc(C)o2)[C@@H]1c1ccc(C)o1 | / | / | / | 8% | / | /
CCOC(=O)N1CCC(NC(=O)CSCc2nc(-c3ccccc3Cl)oc2C)CC1 | -1% | -22 | -22% | -14%[46.1 µM] | ? | -28%
CCOc1ccc(NC(=O)C(Cc2ccccc2)N2C(=O)c3cccc4cccc(c34)C2=O)cc1 (stereo not given) | -2% | -99* | -9% | ? | ? | ?
COc1ccc(S(=O)(=O)NC(=O)C2(C)CCN2C(=O)c2ccc(C(F)(F)F)nc2C)cc1 (stereo not given) | / | 10 | -9% | / | / | /
CN1CCN(Cc2c(O)ccc3cc(Br)ccc23)CC1 | -5% | -69* | 0% | ? | -14%[46.1 µM] | -12%
CCn1cc(/C=C/C(=O)Nc2ccc(C)cc2Br)cn1 | -3% | -35 | 9% | 11% | ? | ?
Cc1nc(-c2nc(CC(=O)NNC(=O)c3ccc(Cl)cc3)cs2)cs1 | 0% | -1 | -13% | 1% | ? | 6%
O=C(CN1C(=O)c2ccccc2C1=O)NC1CCS(=O)(=O)C1 (stereo not given) | / | 2 | 9% | / | / | /
CCc1nc2cc(C(=O)N3CCC[C@H]3CO)cc(NC(=O)c3ccccc3OC)c2n1C | / | / | 3% | / | / | /
Cc1ccc2c(c1)-c1cc(C)nn1C(c1sccc1C)N2 (stereo not given) | -22% | ? | 13% | 3% | 15% | 4µM*
CCc1ccc(Sc2cc(C(=O)NCCCN3CCC(C)CC3)c3ccccc3n2)cc1 | / | -77* | -20% | / | ? | /
COc1cccc(Nc2ccc(N3CCCCC3)cc2)c1OC | 17% | -99* | 26% | / | / | /
COc1ccc(S(=O)(=O)NCC2CCCN(C(=O)c3cccnc3)C2)cc1 (stereo not given) | 0% | -60* | 13% | ? | ? | 2%
CCc1ccc(S(=O)(=O)c2c(C(=O)c3ccccc3)cnc3ccc(CC)cc23)cc1 | / | -77* | 12% | ? | / | /
O=C(Cn1nnc(-c2ccc(F)cc2)n1)N1CCCCC1 | 1% | -38 | 7% | -1%[46.1 µM] | 11%[46.1 µM] | 10%
COC(=O)c1ccc2c(c1)C(C)(C)C(/C=C/c1ccc(OC)c(OC)c1OC)=[N+]2C | -5% | -105* | 16µM* | ? | ? | 10µM*
O=S(=O)(Nc1ccc(Cc2ccncc2)cc1)c1ccc(Cl)cc1 | 1% | -65* | -29% | ? | ? | 11µM*
Cc1cccc(C(=O)Nc2ccc(N3CCC(N4CCCCC4)CC3)c(C(=O)O)c2)c1 | / | 2 | 35% | / | 2%[46.1 µM] | /
CCOC(=O)Nc1c[n+](N2CCOCC2)no1 | / | / | / | 1% | / | /
CCOC(=O)Nc1ccc2c(c1)C(=NNC(N)=S)c1ccccc1-2 | / | ? | ? | 13µM* | ? | ?
Cc1cc(C)c(Cn2c3ccccc3c3cnn(CC(=O)NCCc4ccccc4)c(=O)c32)c(C)c1 | / | 12 | 0% | 0%[46.1 µM] | 2%[46.1 µM] | /
COc1cc(OC)cc(-c2cc3nc(C)c(CCC(=O)Nc4ccc(F)c(Cl)c4)c(C)n3n2)c1 | / | -62* | 32µM* | ? | -21%[46.1 µM] | /
O=C(CN1CCN(CCN2C(=O)c3cccc4cccc(c34)C2=O)CC1)c1ccc(F)cc1 | -13% | -26 | 28% | -10% | -2% | 14µM*
CCOC(=O)c1ccc(NC(=O)c2c(-c3c(F)cccc3Cl)noc2C)cc1 | / | -6 | ? | -20%[46.1 µM] | ? | /
COc1ccc(C(=O)Nc2cc3c4c(c2)CC(=O)N4CCC3)cc1 | -6% | -10 | 23% | 0% | 3% | 2.2µM*
